# Measured values reported in the supplement of paper PMC12067093, “Discovery and optimisation of a covalent ligand for TRIM25 and its application to targeted protein ubiquitination” (Chemical Science, 2025).
# Of roughly 21,000 targets only a part is listed; those with the largest changes were picked by preference.
# Compound: CC1Cc2ccccc2N1C(=O)C1CCCN(C1)C(=O)CCl (mixture of isomers) [TRIM25 ligand 11 (diastereomer mixture)]
# Assay: probe-labelled cysteine peptide fold change vs DMSO (competition) (log2 fold change); higher = less target engagement (more negative = stronger competition)
# Details: 10 µM; THP-1; incubation time: 4 h
# 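Also: competitive chemoproteomic profiling in live THP-1 cells with an iodoacetamide desthiobiotin (IA-DTB) probe, comparing probe-labelled peptide intensities in compound-treated cells against DMSO-treated controls.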
# Sequence of UniProt Q96FX7 (Q96FX7 whole entry): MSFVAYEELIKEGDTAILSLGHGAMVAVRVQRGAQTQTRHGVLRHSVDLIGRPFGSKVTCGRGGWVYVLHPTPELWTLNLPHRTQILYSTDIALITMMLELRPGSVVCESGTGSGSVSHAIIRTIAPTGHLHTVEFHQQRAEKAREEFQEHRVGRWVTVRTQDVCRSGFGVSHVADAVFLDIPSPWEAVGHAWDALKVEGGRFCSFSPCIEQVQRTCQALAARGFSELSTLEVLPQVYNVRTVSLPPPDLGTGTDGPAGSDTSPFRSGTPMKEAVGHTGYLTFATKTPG
# Sequence of UniProt Q9H3U1 (Q9H3U1 whole entry, looked up): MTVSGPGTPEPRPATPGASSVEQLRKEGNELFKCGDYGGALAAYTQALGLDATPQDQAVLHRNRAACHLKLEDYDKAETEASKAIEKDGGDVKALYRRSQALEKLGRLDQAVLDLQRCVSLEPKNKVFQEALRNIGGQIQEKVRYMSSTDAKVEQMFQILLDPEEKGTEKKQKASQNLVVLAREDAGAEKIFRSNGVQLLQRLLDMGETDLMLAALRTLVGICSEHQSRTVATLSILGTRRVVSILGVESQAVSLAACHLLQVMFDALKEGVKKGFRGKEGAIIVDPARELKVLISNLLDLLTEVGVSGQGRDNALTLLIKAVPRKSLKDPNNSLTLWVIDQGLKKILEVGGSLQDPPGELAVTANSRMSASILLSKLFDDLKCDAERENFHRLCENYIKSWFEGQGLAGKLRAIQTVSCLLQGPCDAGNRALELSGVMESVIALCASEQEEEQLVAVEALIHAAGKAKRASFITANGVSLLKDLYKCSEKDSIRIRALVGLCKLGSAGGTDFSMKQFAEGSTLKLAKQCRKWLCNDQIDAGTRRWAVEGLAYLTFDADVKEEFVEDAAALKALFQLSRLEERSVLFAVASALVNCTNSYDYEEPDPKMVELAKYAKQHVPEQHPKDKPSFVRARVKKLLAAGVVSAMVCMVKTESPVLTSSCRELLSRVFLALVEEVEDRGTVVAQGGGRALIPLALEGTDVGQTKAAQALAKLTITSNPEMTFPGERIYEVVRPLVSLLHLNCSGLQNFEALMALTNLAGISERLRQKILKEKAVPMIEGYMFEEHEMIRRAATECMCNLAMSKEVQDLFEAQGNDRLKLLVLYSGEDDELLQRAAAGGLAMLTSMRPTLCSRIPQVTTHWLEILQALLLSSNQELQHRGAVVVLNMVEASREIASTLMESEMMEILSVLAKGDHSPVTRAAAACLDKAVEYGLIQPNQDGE
# Sequence of UniProt P55072 (P55072 whole entry, looked up): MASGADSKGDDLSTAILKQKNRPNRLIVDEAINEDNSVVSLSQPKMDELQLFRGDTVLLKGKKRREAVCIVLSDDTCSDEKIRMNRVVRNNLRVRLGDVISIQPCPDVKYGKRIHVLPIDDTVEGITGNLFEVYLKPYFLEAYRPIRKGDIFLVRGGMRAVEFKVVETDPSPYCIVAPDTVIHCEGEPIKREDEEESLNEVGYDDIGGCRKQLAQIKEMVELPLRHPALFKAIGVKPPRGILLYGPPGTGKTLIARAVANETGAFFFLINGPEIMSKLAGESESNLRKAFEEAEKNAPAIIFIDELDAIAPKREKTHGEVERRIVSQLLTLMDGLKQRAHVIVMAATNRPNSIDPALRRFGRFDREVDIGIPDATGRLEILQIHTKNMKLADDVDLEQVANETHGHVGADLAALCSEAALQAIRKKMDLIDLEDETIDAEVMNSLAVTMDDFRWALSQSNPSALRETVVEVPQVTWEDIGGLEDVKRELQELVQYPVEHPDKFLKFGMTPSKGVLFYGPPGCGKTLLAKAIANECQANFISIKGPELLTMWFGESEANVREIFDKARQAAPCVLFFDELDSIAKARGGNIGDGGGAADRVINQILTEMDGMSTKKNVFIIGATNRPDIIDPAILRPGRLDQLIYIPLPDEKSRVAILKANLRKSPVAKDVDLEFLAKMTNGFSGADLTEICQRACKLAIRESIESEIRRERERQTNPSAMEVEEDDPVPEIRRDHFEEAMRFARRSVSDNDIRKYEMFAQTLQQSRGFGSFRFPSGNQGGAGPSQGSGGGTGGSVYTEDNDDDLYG
# Sequence of UniProt Q01831 (Q01831 whole entry, looked up): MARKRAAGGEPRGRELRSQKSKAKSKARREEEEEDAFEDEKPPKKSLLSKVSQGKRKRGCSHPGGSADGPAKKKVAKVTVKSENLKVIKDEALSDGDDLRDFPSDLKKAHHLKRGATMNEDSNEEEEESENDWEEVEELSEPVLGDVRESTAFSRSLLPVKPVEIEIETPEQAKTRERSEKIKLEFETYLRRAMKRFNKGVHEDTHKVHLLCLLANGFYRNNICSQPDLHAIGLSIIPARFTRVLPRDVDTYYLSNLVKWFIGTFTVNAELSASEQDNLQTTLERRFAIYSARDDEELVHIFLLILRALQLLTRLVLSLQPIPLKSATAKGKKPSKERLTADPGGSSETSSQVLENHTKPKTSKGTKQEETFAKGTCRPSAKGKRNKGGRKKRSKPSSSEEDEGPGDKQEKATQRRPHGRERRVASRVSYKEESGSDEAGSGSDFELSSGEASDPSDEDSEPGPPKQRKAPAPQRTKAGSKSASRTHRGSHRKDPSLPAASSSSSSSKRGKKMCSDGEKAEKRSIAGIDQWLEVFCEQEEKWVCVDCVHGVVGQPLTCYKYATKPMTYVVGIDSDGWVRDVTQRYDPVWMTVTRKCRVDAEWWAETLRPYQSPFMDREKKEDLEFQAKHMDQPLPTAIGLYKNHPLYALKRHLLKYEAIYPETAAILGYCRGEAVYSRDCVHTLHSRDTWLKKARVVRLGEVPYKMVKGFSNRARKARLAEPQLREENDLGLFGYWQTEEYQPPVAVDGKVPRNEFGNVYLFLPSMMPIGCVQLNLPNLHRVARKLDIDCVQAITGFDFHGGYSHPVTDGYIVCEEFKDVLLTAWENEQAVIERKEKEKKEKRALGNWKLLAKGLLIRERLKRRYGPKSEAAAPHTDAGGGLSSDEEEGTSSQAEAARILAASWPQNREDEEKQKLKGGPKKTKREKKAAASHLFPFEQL
# Sequence of UniProt P50552 (P50552 whole entry, looked up): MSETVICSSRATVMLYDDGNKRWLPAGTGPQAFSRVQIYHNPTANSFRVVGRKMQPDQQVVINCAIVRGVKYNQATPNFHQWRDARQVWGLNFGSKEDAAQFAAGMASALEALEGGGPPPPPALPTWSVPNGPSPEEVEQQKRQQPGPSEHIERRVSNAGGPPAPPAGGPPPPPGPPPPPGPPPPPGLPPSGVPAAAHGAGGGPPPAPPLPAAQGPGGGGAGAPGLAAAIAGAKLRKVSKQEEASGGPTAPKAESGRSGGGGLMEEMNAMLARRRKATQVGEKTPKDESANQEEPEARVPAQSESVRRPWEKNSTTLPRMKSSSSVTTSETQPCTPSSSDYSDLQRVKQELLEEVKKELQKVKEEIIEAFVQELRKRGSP
# Sequence of UniProt Q3KQV9 (Q3KQV9 whole entry, looked up): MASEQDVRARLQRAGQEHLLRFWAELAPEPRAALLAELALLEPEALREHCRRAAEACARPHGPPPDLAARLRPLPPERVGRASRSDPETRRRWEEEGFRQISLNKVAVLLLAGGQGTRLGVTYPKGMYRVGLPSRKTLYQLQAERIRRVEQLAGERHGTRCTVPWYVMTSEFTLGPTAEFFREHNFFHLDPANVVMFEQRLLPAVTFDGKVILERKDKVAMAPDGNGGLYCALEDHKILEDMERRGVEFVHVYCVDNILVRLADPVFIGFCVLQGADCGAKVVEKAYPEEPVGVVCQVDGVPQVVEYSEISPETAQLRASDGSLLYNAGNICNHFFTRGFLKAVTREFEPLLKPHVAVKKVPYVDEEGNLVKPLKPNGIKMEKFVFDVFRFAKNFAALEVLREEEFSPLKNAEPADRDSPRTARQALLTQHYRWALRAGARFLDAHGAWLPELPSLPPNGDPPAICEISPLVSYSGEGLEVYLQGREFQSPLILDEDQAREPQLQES
# Sequence of UniProt Q14166 (Q14166 whole entry, looked up): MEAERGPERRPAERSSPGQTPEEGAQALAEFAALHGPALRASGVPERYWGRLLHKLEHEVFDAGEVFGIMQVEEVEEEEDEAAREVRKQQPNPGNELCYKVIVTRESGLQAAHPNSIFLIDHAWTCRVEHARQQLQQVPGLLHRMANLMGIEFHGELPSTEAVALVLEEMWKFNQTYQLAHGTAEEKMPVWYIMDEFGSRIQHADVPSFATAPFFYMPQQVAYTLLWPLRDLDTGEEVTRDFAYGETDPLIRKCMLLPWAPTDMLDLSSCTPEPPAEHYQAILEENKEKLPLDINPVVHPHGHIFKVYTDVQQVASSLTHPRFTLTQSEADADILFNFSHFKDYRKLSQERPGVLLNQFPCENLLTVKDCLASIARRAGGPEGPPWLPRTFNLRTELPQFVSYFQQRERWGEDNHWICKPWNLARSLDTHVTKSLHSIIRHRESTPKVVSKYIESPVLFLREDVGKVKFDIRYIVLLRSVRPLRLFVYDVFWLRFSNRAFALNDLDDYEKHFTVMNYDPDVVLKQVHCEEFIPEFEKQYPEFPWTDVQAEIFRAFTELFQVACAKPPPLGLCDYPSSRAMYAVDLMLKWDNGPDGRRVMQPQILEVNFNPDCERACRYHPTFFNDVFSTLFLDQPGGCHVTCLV
# Sequence of UniProt Q9HCJ6 (Q9HCJ6 whole entry, looked up): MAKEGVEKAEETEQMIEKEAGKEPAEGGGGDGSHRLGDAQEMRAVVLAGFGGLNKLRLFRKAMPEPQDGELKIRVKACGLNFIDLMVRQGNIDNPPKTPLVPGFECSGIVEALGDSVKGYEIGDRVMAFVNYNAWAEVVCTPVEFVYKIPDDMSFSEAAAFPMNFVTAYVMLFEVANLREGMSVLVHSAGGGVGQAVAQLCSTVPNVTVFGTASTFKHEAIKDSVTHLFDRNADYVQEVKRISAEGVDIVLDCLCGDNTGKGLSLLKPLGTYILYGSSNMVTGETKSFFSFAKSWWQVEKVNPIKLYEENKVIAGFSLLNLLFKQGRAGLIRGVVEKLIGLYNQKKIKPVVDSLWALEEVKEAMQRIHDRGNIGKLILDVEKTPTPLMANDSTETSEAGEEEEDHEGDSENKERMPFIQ
row,Target,probe-labelled cysteine peptide fold change
1,TRMT61A_Q96FX7_209_FCSFSPCIEQVQR (UniProt Q96FX7),-0.023
2,UBR7_Q8N806_99+101_CDCGNSK (UniProt Q8N806),-0.0898
3,VPS45_Q9NRW7_359_NLLEVSEVEQELACQNDHSSALQNIK (UniProt Q9NRW7),0.273
4,UAP1L1_Q3KQV9_271_LADPVFIGFCVLQGADCGAK (UniProt Q3KQV9),-0.0621
5,USP40_Q9NVE5_50_NQGGTCYLNSLLQTLHFTPEFR (UniProt Q9NVE5),-0.26
6,TTC37_Q6PGP7_600_DFNCWESLGEAYLSR (UniProt Q6PGP7),0.0103
7,UBR5_O95071_1942_SHNDEHSDVLPVLDVCSLK (UniProt O95071),-0.586
8,VCPIP1_Q96JH7_207+219_SQECLIPVHVDGDGHCLVHAVSR (UniProt Q96JH7),-0.42
9,VPS29_Q9UBQ0_36+41_IQHILCTGNLCTK (UniProt Q9UBQ0),0.0402
10,TTYH3_Q9C0H2_486_CENTPLIGR (UniProt Q9C0H2),-0.0936
11,UFC1_Q9Y3C8_116_ICLTDHFK (UniProt Q9Y3C8),-0.127
12,WWP2_O00308_186_HQPPSTNCFGGR (UniProt O00308),-0.035
13,VPS39_Q96JC1_681_LICDFPFDGLLEER (UniProt Q96JC1),0.145
14,WDFY4_Q6ZS81_878_QVMCEAGLLGTLMASCHR (UniProt Q6ZS81),0.0899
15,VASP_P50552_7_SETVICSSR (UniProt P50552),0.55
16,WDR26_Q9H7D7_238_CELTPLK (UniProt Q9H7D7),-0.0356
17,UBE2O_Q9C0C9_598_VQSCPDPAVYGVVQSGDHIGR (UniProt Q9C0C9),-0.0239
18,WDFY4_Q6ZS81_1763_HHQEEVLQAGLCTEGALLLLEMLK (UniProt Q6ZS81),0.571
19,XPA_P23025_126+129_EFMDSYLMNHFDLPTCDNCR (UniProt P23025),0.169
20,TUBGCP3_Q96CW5_388_TLAALVDHCQGRK (UniProt Q96CW5),-0.158

row,Target,probe-labelled cysteine peptide fold change
1,TUBA1B_P68363_213_SKLEFSIYPAPQVSTAVVEPYNSILTTHTTLEHSDCAFMVDNEAIYDICRR<|>TUBA4A_P68366_213_SKLEFSIYPAPQVSTAVVEPYNSILTTHTTLEHSDCAFMVDNEAIYDICRR<|>TUBA1A_Q9BQE3_213_SKLEFSIYPAPQVSTAVVEPYNSILTTHTTLEHSDCAFMVDNEAIYDICRR (UniProt Q9BQE3+P68366+P68363),0.181
2,WDR47_O94967_322_SLNPALDGLTCGLTSHDK (UniProt O94967),0.104
3,VAT1L_Q9HCJ6_253+255_ISAEGVDIVLDCLCGDNTGK (UniProt Q9HCJ6),0.196
4,TXNL1_O43396_135+137+149_AGCECLNESDEHGFDNCLR (UniProt O43396),-0.02
5,UBA7_P41226_223_DGDLVTFSGIEGMVELNDCDPR (UniProt P41226),0.000986
6,TXNIP_Q9H3M7_36_VIVEVCEVTR (UniProt Q9H3M7),0.136
7,TTLL12_Q14166_418_WGEDNHWICK (UniProt Q14166),0.0917
8,TXN2_Q99757_90+93_VVNSETPVVVDFHAQWCGPCK (UniProt Q99757),-0.411
9,TXN2_Q99757_93_VVNSETPVVVDFHAQWCGPCK (UniProt Q99757),-0.376
10,VPS13C_Q709C8_2276+2289_GIEHSLIEENCGVVVESIQVTLECGLGHR (UniProt Q709C8),0.105
11,VPS11_Q9H270_586_EAPGCR (UniProt Q9H270),0.694
12,VPS51_Q9UID3_226_AIQDDCQVITAR (UniProt Q9UID3),-0.0611
13,WDR37_Q9Y2I8_329_TANLYDVETSELVHSLTGHDQELTHCCTHPTQR (UniProt Q9Y2I8),0.0866
14,VCP_P55072_105_LGDVISIQPCPDVK (UniProt P55072),-0.0602
15,TSR1_Q2NL82_618_AKEELIFHCGFR (UniProt Q2NL82),0.00999
16,UACA_Q9BZF9_481_ALALECER (UniProt Q9BZF9),-0.0367
17,VARS_P26640_1185_CSIHLQLQGLVDPARELGK (UniProt P26640),-0.114
18,TXNRD1_Q16881_339_EYCISSDDLFSLPYCPGK (UniProt Q16881),0.364
19,XPC_Q01831_224_NNICSQPDLHAIGLSIIPAR (UniProt Q01831),-0.0894
20,UNC45A_Q9H3U1_503_ALVGLCK (UniProt Q9H3U1),0.0324

# Same assay, conditions: 50 µM; THP-1; incubation time: 4 h
row,Target,probe-labelled cysteine peptide fold change
1,TRMT61A_Q96FX7_209_FCSFSPCIEQVQR (UniProt Q96FX7),-0.323
2,UBR7_Q8N806_99+101_CDCGNSK (UniProt Q8N806),-0.168
3,VPS45_Q9NRW7_359_NLLEVSEVEQELACQNDHSSALQNIK (UniProt Q9NRW7),-0.0913
4,UAP1L1_Q3KQV9_271_LADPVFIGFCVLQGADCGAK (UniProt Q3KQV9),-0.144
5,USP40_Q9NVE5_50_NQGGTCYLNSLLQTLHFTPEFR (UniProt Q9NVE5),-0.513
6,TTC37_Q6PGP7_600_DFNCWESLGEAYLSR (UniProt Q6PGP7),-0.0643
7,UBR5_O95071_1942_SHNDEHSDVLPVLDVCSLK (UniProt O95071),-0.263
8,VCPIP1_Q96JH7_207+219_SQECLIPVHVDGDGHCLVHAVSR (UniProt Q96JH7),-1.06
9,VPS29_Q9UBQ0_36+41_IQHILCTGNLCTK (UniProt Q9UBQ0),-0.0827
10,TTYH3_Q9C0H2_486_CENTPLIGR (UniProt Q9C0H2),-0.00547
11,UFC1_Q9Y3C8_116_ICLTDHFK (UniProt Q9Y3C8),-0.0548
12,WWP2_O00308_186_HQPPSTNCFGGR (UniProt O00308),-0.168
13,VPS39_Q96JC1_681_LICDFPFDGLLEER (UniProt Q96JC1),0.086
14,WDFY4_Q6ZS81_878_QVMCEAGLLGTLMASCHR (UniProt Q6ZS81),-0.0334
15,VASP_P50552_7_SETVICSSR (UniProt P50552),0.717
16,WDR26_Q9H7D7_238_CELTPLK (UniProt Q9H7D7),-0.0732
17,UBE2O_Q9C0C9_598_VQSCPDPAVYGVVQSGDHIGR (UniProt Q9C0C9),-0.0974
18,WDFY4_Q6ZS81_1763_HHQEEVLQAGLCTEGALLLLEMLK (UniProt Q6ZS81),0.181
19,XPA_P23025_126+129_EFMDSYLMNHFDLPTCDNCR (UniProt P23025),0.182
20,TUBGCP3_Q96CW5_388_TLAALVDHCQGRK (UniProt Q96CW5),-0.0586

row,Target,probe-labelled cysteine peptide fold change
1,TUBA1B_P68363_213_SKLEFSIYPAPQVSTAVVEPYNSILTTHTTLEHSDCAFMVDNEAIYDICRR<|>TUBA4A_P68366_213_SKLEFSIYPAPQVSTAVVEPYNSILTTHTTLEHSDCAFMVDNEAIYDICRR<|>TUBA1A_Q9BQE3_213_SKLEFSIYPAPQVSTAVVEPYNSILTTHTTLEHSDCAFMVDNEAIYDICRR (UniProt Q9BQE3+P68366+P68363),-0.0591
2,WDR47_O94967_322_SLNPALDGLTCGLTSHDK (UniProt O94967),-0.116
3,VAT1L_Q9HCJ6_253+255_ISAEGVDIVLDCLCGDNTGK (UniProt Q9HCJ6),-0.072
4,TXNL1_O43396_135+137+149_AGCECLNESDEHGFDNCLR (UniProt O43396),-0.634
5,UBA7_P41226_223_DGDLVTFSGIEGMVELNDCDPR (UniProt P41226),0.0382
6,TXNIP_Q9H3M7_36_VIVEVCEVTR (UniProt Q9H3M7),0.375
7,TTLL12_Q14166_418_WGEDNHWICK (UniProt Q14166),0.0468
8,TXN2_Q99757_90+93_VVNSETPVVVDFHAQWCGPCK (UniProt Q99757),-1.31
9,TXN2_Q99757_93_VVNSETPVVVDFHAQWCGPCK (UniProt Q99757),-1.25
10,VPS13C_Q709C8_2276+2289_GIEHSLIEENCGVVVESIQVTLECGLGHR (UniProt Q709C8),-0.00969
11,VPS11_Q9H270_586_EAPGCR (UniProt Q9H270),1.1
12,VPS51_Q9UID3_226_AIQDDCQVITAR (UniProt Q9UID3),0.0255
13,WDR37_Q9Y2I8_329_TANLYDVETSELVHSLTGHDQELTHCCTHPTQR (UniProt Q9Y2I8),-0.193
14,VCP_P55072_105_LGDVISIQPCPDVK (UniProt P55072),-0.113
15,TSR1_Q2NL82_618_AKEELIFHCGFR (UniProt Q2NL82),0.0707
16,UACA_Q9BZF9_481_ALALECER (UniProt Q9BZF9),0.0956
17,VARS_P26640_1185_CSIHLQLQGLVDPARELGK (UniProt P26640),-0.105
18,TXNRD1_Q16881_339_EYCISSDDLFSLPYCPGK (UniProt Q16881),0.552
19,XPC_Q01831_224_NNICSQPDLHAIGLSIIPAR (UniProt Q01831),0.0467
20,UNC45A_Q9H3U1_503_ALVGLCK (UniProt Q9H3U1),0.188
